# Screening results deposited in PubChem by National Center for Advancing Translational Sciences (NCATS).
# Sm TGR inh = inhibitors of Schistosoma mansoni thioredoxin glutathione reductase; Q962Y6; AID 485364; purified TGR, DTNB reduction, TNB absorbance 405 nm; Potency, µM (doses to about 114 µM), usual class: inhibitors; 3% of 360,000 active; also: nearly all actives have a fitted effect of over 60% in size
#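 Kinetic colorimetric format: TGR-catalysed, NADPH-driven DTNB reduction monitored via TNB absorbance. Enzyme dispensed at 20 nM; compound exposure 15 min at room temperature before reaction start.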
# HCV inh = blocks hepatitis C virus. Potency, µM (titrated, usually from 41.8 µM), most hits filed as inhibitors. AID 651820. Huh7.5.1 HCVcc-Cre infection, luciferase reporter, 44 h. 3.4% of 340,000 active
#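 A cell-based infection assay in which seeded cells (1,000 per well) receive test compound after 4 h, are inoculated with HCVcc-Cre at approximately 0.5 moi, and are incubated 44 h before luminescence detection.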
# VACV Venus inh = inhibitors of vaccinia virus (Venus reporter); Vaccinia virus Venus reporter expression, fluorescence; Potency, µM (doses to about 36.5 µM), usual class: inhibitors; 0.46% of 330,000 active; AID 720580; calls by dose curve; tested in A549 cells; also: nearly all actives have a fitted effect of over 30% in size
# FMDV inh = foot and mouth disease virus antiviral activity. FMDV antiviral cell-based qHTS. 1.2% of 410,000 active. Potency, µM (titrated, usually from 57.9 µM), actives largely listed as inhibitors; calls by dose curve; tested in HEK293T cells; also: read-out not given here; nearly all actives have a fitted effect of over 45% in size
# HCMV inh = inhibitors of human cytomegalovirus; HFF cells, HCMV-luciferase reporter, 72 h; active compounds read low; activity change, negative = inhibition, % at 57.5 µM; 4.5% of 410,000 active; in the data active = activity change below about -60%; inconclusive = no clear call, values can overlap the other calls; inactive = above about -39%
#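 Steps: HFFs plated, 16 h 37C; compounds added; HCMV-luciferase added to MOI 1 PFU/cell; 72 h 37C; OneGlo reagent, 5 min room temperature; luminescence read, normalized to controls.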
# VACV mCherry inh = inhibitors of vaccinia virus infection (mCherry reporter signal) | 0.63% of 310,000 active | Potency, µM (doses to about 36.5 µM), hits mostly inhibitors | Vaccinia virus mCherry reporter infection, fluorescence | AID 720579; calls by dose curve; tested in A549 cells; also: nearly all actives have a fitted effect of over 35% in size
# A number is an active result; i = inactive; ? = inconclusive; nt = no result shown; + = active, no number; [ ] = remark or other dose. This is a sample that favours compounds with a hit; in the whole collection about 9.3% have one here. Unless noted, calls follow the shape of the dose curve; as a rule, active = well fitted curve in the direction sought with a large enough effect; inconclusive = small, poorly fitted or top-dose-only effect, or another doubt; inactive = no such curve, though single readings can be large; an effect the other way counts as inactive or inconclusive.
SMILES,Sm TGR inh,HCV inh,VACV Venus inh,FMDV inh,HCMV inh,VACV mCherry inh
COc1cccc(C(=O)N2CCN(Cc3cn[nH]c3-c3ccc(F)cc3F)CC2)c1,i,i,i,i,i,i
Cc1ccc(-n2nc(-c3ccco3)cc2C(=O)O)c(C)c1,11.2µM,i,i,i,i,i
CCCOC(=O)Nc1nc(-c2ccc(C)cc2)c(C)s1,i,i,i,i,?,i
Cc1oc(-c2ccc(Cl)cc2)nc1CS(=O)CC(=O)NC1CCCCCC1 (configuration not stated),10µM,?,i,i,i,i
O=Nc1c2cc(-c3ccccc3)[nH]nc-2c2ccccc12,i,?,i,?,i,i
COc1ccc(NC(=O)COC(=O)c2c(F)cccc2Cl)cc1OC,i,nt,nt,nt,i,nt
O=C(O)c1cc(-c2ccco2)nn1-c1ccc(Cl)cc1,5.01µM,i,i,i,i,i
Cc1nn2c(=O)cc(COC(=O)c3cccc(NC(=O)COc4ccc(C)c(C)c4)c3)nc2s1,i,nt,i,i,-62,i
Cc1ccc(OCCn2c(=O)n(C)c3ccccc32)cc1,i,11µM,i,i,i,i
COc1cc(C2C(C#N)=C(N)Oc3c2ccc2ccccc32)ccc1OCC(=O)Nc1cccc(C)c1 (configuration not stated),i,?,?,?,i,i
Cn1c(SCC(=O)NCC2CCCO2)nc2scc(-c3ccccc3)c2c1=O (configuration not stated),i,i,nt,i,i,nt
COc1ccc(CNC(=O)CSc2nnc(C)c3c(C)n(-c4ccccc4)nc23)c(OC)c1,i,nt,i,?,-65,i
O=C(c1ccc(Br)cc1)N1CCC(c2nc3ccccc3s2)CC1,i,nt,i,i,i,i
Cn1cc([N+](=O)[O-])c(C(=O)Nc2ccc(C(=O)N3CCCCC3)cc2)n1,i,i,i,i,i,i
N#Cc1c(C(F)(F)F)cc(-c2cccs2)nc1SCC(=O)O,i,i,nt,i,i,nt
CCOC(=O)c1c(NC(=O)c2cccnc2)sc(C)c1C,i,10µM,i,nt,i,i
O=C(O)/C=C/C(=O)N1CCN(c2ccccc2F)CC1,i,i,i,i,i,i
COc1ccc(C(=O)NC(=S)Nc2cccnc2)cc1[N+](=O)[O-],16µM,i,i,i,i,i
COC(=O)C(O)(CC(=O)Nc1ccc(C)c(F)c1)C(F)(F)F (configuration not stated),i,i,nt,i,i,nt
C=CCc1cccc(/C=N/NC(=O)CNc2cccc3ccccc23)c1O,i,?,i,i,i,?
COc1ccc(Cn2c3nc4ccccc4nc3c3c(=O)n(Cc4ccco4)cnc32)cc1,16µM,?,nt,nt,nt,nt
c1ccc(-n2ncc3c(NCCN4CCOCC4)ncnc32)cc1,i,i,nt,i,i,nt
Cc1cc(-c2ccccc2)nc(N/N=C/c2ccco2)n1,i,i,nt,i,i,nt
COc1ccc(OC)c(C2=NOC(C(=O)Nc3cc(C)nn3-c3ccccc3)C2)c1 (configuration not stated),i,i,?,i,i,+
COc1cccc(S(=O)(=O)NCc2ccc(C(=O)N3CCN(Cc4ccccc4)CC3)cc2)c1,i,10µM,i,i,i,i
SMILES,Sm TGR inh,HCV inh,VACV Venus inh,FMDV inh,HCMV inh,VACV mCherry inh
CC(=O)Nc1ccc(S(=O)(=O)c2cc(O)ccc2O)cc1,6.3µM,i,i,i,i,i
CC(=O)Nc1nonc1NC(=O)COc1ccccc1,i,i,i,i,i,i
Cc1nc2ccccc2c(N)c1C(=O)/C=C/c1ccccc1,i,11µM,?,18µM,-99,16µM
COc1ccc(OCC(=O)Nc2ccccc2C(=O)OCc2cc(=O)n3nc(C)sc3n2)cc1,i,nt,i,20µM,i,i
COc1cc(/C=C2\C(=O)ON=C2c2ccccc2)cc(Cl)c1O,7.1µM,i,i,7.1µM,i,i
Cc1cc(-c2ccccc2)nc(N/N=C/c2ccccc2)n1,i,?,i,i,i,?
CCCCN(C(=O)CSCC(=O)Nc1cccc(C)c1)c1c(N)n(Cc2ccccc2)c(=O)[nH]c1=O,i,i,i,i,i,i
O=c1[nH]c(C2CCCN(S(=O)(=O)c3cccc(F)c3)C2)nc2c1nnn2Cc1ccccc1 (configuration not stated),i,i,i,i,i,i
